# Assay outcomes as filed in PubChem.
# The list is not random: actives were taken first. Their share in the collection is about 7.5%.
# ELG1 genotox: qHTS screen for small molecules that induce genotoxicity in human embryonic kidney (HEK293T) cells expressing luciferase-tagged ELG1. actives 1.3% (n = 330,000). HEK293T ELG1-luciferase reporter, luminescence, 16 h. Potency, µM (titrated, usually from 46 µM), most hits filed as activators; also: nearly all actives have a fitted effect of over 60% in size
#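 Genotoxicity was scored as increased ELG1-luciferase reporter signal, measured by ONE-Glo luminescence (30 min, room temperature). Compound or vehicle exposure of the HEK293T reporter cells lasted 16 hr at 37°C.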
# FLuc counter: qHTS profiling assay for firefly luciferase inhibitor/activator using purifed enzyme and Km concentrations of substrates (counterscreen for miR-21 project). purified FLuc, Km substrates, luminescence inhibition. AID 588342, 2011. Potency, µM (top dose mostly 57.5 µM), hits mostly inhibitors. actives 6.9% (n = 360,000). Luciferin 4-monooxygenase (Photinus pyralis), P08659; also: nearly all actives have a fitted effect of over 55% in size
# Target sequence (P08659 whole entry, looked up): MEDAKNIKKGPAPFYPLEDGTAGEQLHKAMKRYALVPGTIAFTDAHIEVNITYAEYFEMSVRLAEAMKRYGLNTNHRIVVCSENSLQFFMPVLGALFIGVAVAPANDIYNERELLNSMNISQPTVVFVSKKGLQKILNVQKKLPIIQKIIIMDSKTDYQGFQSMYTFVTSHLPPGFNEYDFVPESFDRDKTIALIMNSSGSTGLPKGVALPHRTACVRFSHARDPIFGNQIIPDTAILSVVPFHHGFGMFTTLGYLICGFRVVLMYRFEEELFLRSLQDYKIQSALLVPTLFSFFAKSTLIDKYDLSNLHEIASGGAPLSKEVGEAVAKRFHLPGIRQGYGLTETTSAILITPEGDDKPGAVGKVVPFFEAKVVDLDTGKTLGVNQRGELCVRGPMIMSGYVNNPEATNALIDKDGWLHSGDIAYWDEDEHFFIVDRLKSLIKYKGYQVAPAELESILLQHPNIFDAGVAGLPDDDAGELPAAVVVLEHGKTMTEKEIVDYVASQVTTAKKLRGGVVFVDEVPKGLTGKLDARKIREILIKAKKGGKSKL
#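 Purified P. pyralis luciferase, 10 nM final, with Km-level 10 uM D-luciferin and 10 uM ATP in 50 mM Tris acetate pH 7.5, 10 mM Mg acetate, 0.01% Tween-20, 0.05% BSA; 6-point qHTS titration about 60 µM downward; luminescence read.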
# KinaseGlo FLuc: Counterscreen for Luciferase (Kinase-Glo TM) Inhibition; Luciferin 4-monooxygenase (Photuris pensylvanica), Q27757; Kinase-Glo luciferase, ATP luminescence, 8 min; Potency, µM (series often up to 38.3 µM), usual class: inhibitors; actives 0.28% (n = 200,000); AID 1379, 2008; also: nearly all actives have a fitted effect of over 60% in size
#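 Light output from Kinase-Glo luciferase with luciferin and 10 uM ATP in 50 mM imidazole pH 7.2, KCl, MgCl2, Tween 20, BSA; compound pin-delivered, 8-min ambient incubation, then luminescence read.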
# SMN2 splice enh: qHTS Assay for Enhancers of SMN2 Splice Variant Expression | HEK293 SMN2-luciferase splicing reporter, luminescence, 30-36 h | Potency, µM (titrated, usually from 46.1 µM), most hits filed as activators | actives 2.8% (n = 210,000) | AID 1458, 2008; also: nearly all actives have a fitted effect of over 55% in size
#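 qHTS luciferase splicing reporter: luminescence rises when SMN2 exon 7 is included in transfected HEK293 cells. Compound exposure lasted 30-36 h at 37C, with 4.5 mM final sodium butyrate as control, followed by a ONE-Glo read.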
# NPC1 promoter act: qHTS Assay for NPC1 Promoter Activators; actives 2.4% (n = 320,000); Huh7 NPC1 promoter luciferase reporter, 24 h; Potency, µM (series often up to 9.22 µM), hits mostly activators; AID 485313, 2010; also: nearly all actives have a fitted effect of over 60% in size
#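 Luciferase expression driven by the NPC1 promoter was measured in stably transfected Huh7 cells after a 24 h compound incubation, using a luciferase reagent and a luminescence read.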
# Rab9 promoter act: qHTS Assay for Rab9 Promoter Activators | Huh7 Rab9 promoter-luciferase reporter, luminescence, 24 h | Potency, µM (highest dose often 9.22 µM), most hits filed as activators | actives 2.8% (n = 320,000); also: nearly all actives have a fitted effect of over 60% in size
#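 Luminescence from Amplite-detected luciferase (10 minutes, ambient) reports Rab9 promoter activation. Before that, stable Rab9-luciferase Huh7 cells (1500/well, reduced-serum OP-MEM I plus 10% FBS) were exposed to compound for 24 hours at 37C.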
# Numbers stand for hits; 0 = inactive; ? = inconclusive; - = not tested or not shown; [ ] = another dose, or the depositor's remark. Calls follow the shape of the dose curve; as a rule, active = well fitted curve in the direction sought with a large enough effect; inconclusive = small, poorly fitted or top-dose-only effect, or another doubt; inactive = no such curve, though single readings can be large; an effect the other way counts as inactive or inconclusive.
SMILES,ELG1 genotox,FLuc counter,KinaseGlo FLuc,SMN2 splice enh,NPC1 promoter act,Rab9 promoter act
c1ccc(-n2cnc3cc(NCc4cccs4)ccc32)cc1,?,2.1µM,0,0,?,1µM
CCCn1cnc2cc(NC(=O)c3cccs3)ccc21,0,10.7µM,0,15.8µM,?,2.82µM
COC(=O)c1ccc(CSc2nc3sc(C(=O)O)c(C)c3c(=O)[nH]2)cc1,0,?,0,0,0,0
COc1ccc(N=C(c2ccccc2)c2c(C)[nH]n(-c3ccccc3)c2=O)c(OC)c1,0,0,-,-,0,0
CCOC(=O)c1csc(-c2ccc(OC)c(OC)c2)n1,0,?,0,0,0,0
COc1ccc(C(=O)N2CCN(C(=O)COc3ccc(C)cc3)CC2)cc1OC,-,15µM,-,0,-,-
CCOC(=O)c1c(NC(=O)CSc2cn(CCNC(=O)c3c(F)cccc3F)c3ccccc23)sc2c1CCC2,-,0,-,0,-,-
O=C(O)c1ccccc1SCC(=O)N1CCc2ccccc21,0,21µM,0,0,?,?
Cc1cccc(NC(=O)CCS(=O)(=O)c2ccc3c(c2)NC(=O)CS3)n1,0,0,-,-,0,0
COc1ccc(OCC(=O)Nc2ccc3c(c2)nc(CCNC(C)=O)n3C)cc1,0,0,-,-,0,0
CCN(C(=O)Cc1ccccc1OC)c1nnc(-c2ccncc2)s1,0,0,0,0,0,0
CCOCC(=O)Nc1cc(C(=O)NCCc2ccccc2)ccc1Cl,?,0,0,-,1µM,2µM
CC(Oc1ccc2cc(-c3ccccc3)c(=O)oc2c1)C(=O)NCC1CCC(C(=O)O)CC1 (stereo not given),0,21µM,-,-,0,0
COc1ccc(NC(=O)COC(=O)Cn2nnc3ccccc32)cc1,0,0,0,0,0,0
C/C(NC(=O)c1ccccc1)=C1/C(=O)CC2C1C2(C)C (stereo not given),?,15µM,0,0,0,?
COc1ccc(-c2nn(-c3ccccc3)cc2C(=O)NCCCn2ccnc2)cc1,0,0,0,0,0,0
c1ccc2c(c1)CCCN2c1nc2ccccc2n2cnnc12,0,15µM,0,0,0,0
c1cncc(Nc2nc(-c3cccnc3)cs2)c1,0,?,0,0,0,0
COC(=O)c1sccc1N/N=C/c1cccc(OC)c1O,?,0.95µM,10µM,0.56µM,3.5µM,3.2µM
CC(=O)NCCc1nc2cc(NC(=O)c3cccs3)ccc2n1C,0,?,0,-,?,4.5µM
O=C(Nc1cccnc1Cl)c1cc2ccccc2o1,9.2µM,5.4µM,-,-,1.6µM,1.3µM
CCCn1c(CCC(=O)Nc2cccc(C)c2C)nc2cccnc21,-,0,-,0,-,-
COc1ccc(-c2nc(Cc3ccc(Cl)cc3)no2)cc1OC,0,0,0,0,0,0
O=C(Nc1ccc(OCC(=O)N2CCOCC2)cc1)Nc1cccc(Cl)c1,0,12µM,0,-,0,0
COC(=O)[C@H](Cc1ccccc1)NC(=O)c1cc(COc2c(F)cccc2F)on1,?,19µM,-,-,?,?
SMILES,ELG1 genotox,FLuc counter,KinaseGlo FLuc,SMN2 splice enh,NPC1 promoter act,Rab9 promoter act
Cc1cccc(CC(=O)NCCN2CCOCC2)c1,0,0,-,-,0,0
CCN(C(=O)COC(=O)c1cc(-c2ccc3cc(OC)ccc3c2)nc2ccccc12)C1CCS(=O)(=O)C1 (stereo not given),0,0.849µM,0,?,0.891µM,0.355µM
CC1CCC/C(=C\Nc2ccc(C(=O)O)cc2)C1=O (stereo not given),?,4.8µM,-,-,?,?
CCn1cc(-c2cc(C(=O)O)c3ccccc3n2)cn1,0,2.7µM,?,0,0,0
CC(C)(C)n1ncc2c(=O)n(CC(=O)Nc3ccccc3)cnc21,0,0,0,0,0,0
COc1ccc(Cn2c(-c3ccco3)nc3oc4cc(OC)ccc4c(=O)c3c2=O)cc1,?,?,0,0,3.2µM,4µM
COc1ccccc1/C=N/NC(=O)c1cc2c(OC)c(OC)ccc2[nH]1,0,13µM,-,-,0,0
CCNC(=S)NNC(=O)c1cc(-c2ccc(OCC)cc2)nc2ccccc12,0,0.024µM,1µM,0,?,?
Cc1ccc(C)c(NC(=O)c2cnc3n(c2=O)CCS3)c1,0,0,0,?,?,4.5µM
Cc1ccc(C)c(Cn2c(=O)n(C(C)C)c(=O)c3oc4ccccc4c32)c1,-,0,-,-,-,-
O=C1CN(C(=O)CSc2nnnn2C2CC2)c2ccccc2N1,0,0,-,-,0,0
CC(=O)Nc1ccc(C(=O)CSc2nnc(-c3ccccc3)n2-c2ccccc2)cc1,-,0,-,0,-,-
CSc1nc2ccc3nc(NC(=O)c4cccs4)sc3c2s1,?,2.13µM,0,0,3.16µM,3.98µM
Cc1coc2cc3oc(=O)c(CC(=O)N4CCCCC4)c(C)c3cc12,-,0,-,0,-,-
Cc1cc(C(=O)COC(=O)CNC(=O)c2ccco2)c(C)n1Cc1ccco1,0,?,0,0,0,0
COCc1cc(=O)n2[nH]c(-c3cccc(Br)c3)cc2n1,11.2µM,?,0,?,0,0
COCCNC(=O)c1cc(-c2ccc(-c3ccccc3)cc2)nc2ccccc12,0,0,-,-,0,0
CCCc1ccc(-c2ccc(-c3noc(-c4ccncc4)n3)cc2)nc1,0,?,-,-,0,0
COc1ccc(-n2cc(C(=O)c3ccccc3O)cn2)cc1,2.31µM,0.849µM,10µM,?,?,0.501µM
CC1CCN(C(=O)c2cc(-c3ccc(Cl)c(Cl)c3)on2)CC1,0,?,0,?,0,0
Cc1ccc(NC(=S)Nc2cccc(-c3n[nH]c(=S)o3)c2)cc1,0,16.9µM,-,-,0,?
COc1ccc(NCc2cc(=O)oc3cc(NC(C)=O)ccc23)cc1,0,0,-,-,0,0[1.84 µM]
CCOC(=O)c1sc(NC(=O)Nc2ccccc2F)nc1C,0.26µM,0.17µM,0,0,?,0.45µM
CCOc1ccccc1OCCCOc1ccc(C)cc1Br,0,11µM,0,0,0,0
CCc1ccccc1NC(=O)Nc1cc(C(=O)NCc2cccc(F)c2)ccc1N1CCCC1,-,0,-,-,-,-
Cc1ccc(C(=O)Nc2ccc3ccccc3c2)cc1,0.29µM,0.076µM,-,-,0.1µM,0.22µM
Cc1ccc(-c2c3c(nc4sc(C(N)=O)c(N)c24)CCC3)cc1,0,17µM,0,0,0,?
Nc1nc(-c2nc3ccccc3[nH]2)cs1,2.1µM,5.4µM,0,16µM,1.3µM,1.1µM
Clc1ccc(-c2noc(CN3CCOCC3)n2)cc1,?,?,-,-,2µM,3.2µM
c1cncc(-c2nc3ccccc3[nH]2)c1,0,?,0,0,0,0
